For test [1], the target named is human Sirtuin 2 (SIRT2), SIRT2 (gene 22933) (UniProt Q8IXJ6). Put plainly: NVS_ENZ_hSIRT2: NovaScreen (NVS) Enzymatic Assay for human Sirtuin 2 (SIRT2) (AID 2283217). The procedure, abridged: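 Single-point duplicate screen at 25 uM, then concentration-response (max 50 uM) for chemicals passing threshold. Enzyme activity of recombinant human SIRT2 measured after 1 hr by fluorescence with mobility-shift separation of product; DMSO baseline.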

Test [2] addresses human Vascular Endothelial Growth Factor Receptor 2 (VEGFR2), KDR (gene 3791) (UniProt P35968). In words: NVS_ENZ_hVEGFR2: NovaScreen (NVS) Enzymatic Assay for human Vascular Endothelial Growth Factor Receptor 2 (VEGFR2) (AID 2283230). The procedure, abridged:
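Cell-free recombinant VEGFR2 kinase, fluorescent substrate with electrophoretic mobility-shift separation; read 1 h after dosing. Screened at 25 uM in duplicate, hits to concentration-response up to 50 uM; loss-of-signal versus DMSO.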

For test [3], the target named is sheep Cyclooxygenase-2 (Cox2), PTGS2 (gene 443460) (UniProt P79208). In words: NVS_ENZ_oCOX2: NovaScreen (NVS) Enzymatic Assay for sheep Cyclooxygenase-2 (Cox2) (AID 2283231). A digest of the protocol:
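Ovine placental enzyme, cell-free; chemical added, 0.66 h, absorbance (colorimetric). Screen 25 uM in duplicate; ≥threshold hits titrated, top 50 uM. Inhibition = signal loss vs DMSO.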

Test [4] concerns the target rabbit Imidazoline 2 Central (I2C), CKB (gene 100009085) (UniProt P00567). Put plainly: NVS_ENZ_rabI2C: NovaScreen (NVS) Enzymatic Assay for rabbit Imidazoline 2 Central (I2C) (AID 2283228). A digest of the protocol: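 Rabbit brain membranes, cell-free; readout by filter-based scintillation counting 1.5 hours after dosing, loss of signal vs DMSO. Initial duplicate test at 25 uM, then concentration-response with 50 uM top concentration.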

The target in test [5] is human Sirtuin 1 (SIRT1), SIRT1 (gene 23411) (UniProt Q96EB6). Put plainly: NVS_ENZ_hSIRT1: NovaScreen (NVS) Enzymatic Assay for human Sirtuin 1 (SIRT1) (AID 2283219). A digest of the protocol:
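Cell-free recombinant SIRT1 with a fluorescent substrate; substrate and product separated by electrophoretic mobility shift and read by fluorescence intensity, 1 h after dosing. Primary screen at 25 uM in duplicate; hits re-run in concentration-response up to 50 uM, relative to DMSO.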

Test [6] concerns the target Adenosine receptor A1 (Bos taurus) (UniProt P28190). Put plainly: NVS_GPCR_bAdoR_NonSelective: NovaScreen (NVS) G Protein-Coupled Receptor Assay for bovine Adenosine Receptor (AdoR), Non-selective Binding (AID 2283244). The procedure, abridged: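 Cell-free binding with membranes from bovine striatum: radioligand displaced by test chemical, read after 1 h by filtration and scintillation. Single-point 25 uM duplicate primary, 50 uM top concentration in follow-up curves, DMSO baseline.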

The target of test [7] is human Sirtuin 3 (SIRT3), SIRT3 (gene 23410) (UniProt Q9NTG7). Put plainly: NVS_ENZ_hSIRT3: NovaScreen (NVS) Enzymatic Assay for human Sirtuin 3 (SIRT3) (AID 2283222). A digest of the protocol:
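Cell-free enzyme assay with recombinant protein and fluorescent substrate, product separated by electrophoretic mobility shift; read 1 hour after dosing. Screened in duplicate at 25 uM, then singleton concentration-response up to 50 uM; loss of signal versus DMSO.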

In test [8] the target is human Protein Tyrosine Phosphatase Receptor Type M (PTPRM), PTPRM (gene 5797) (UniProt P28827). In words: NVS_ENZ_hPTPRM: NovaScreen (NVS) Enzymatic Assay for human Protein Tyrosine Phosphatase Receptor Type M (PTPRM) (AID 2283215). The procedure, abridged: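 Read-out is fluorescence after electrophoretic separation of substrate and product, taken 1.33 h post-dosing with recombinant enzyme. Compounds screened at 25 uM in duplicate, then concentration series for actives; activity as signal loss relative to DMSO.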

Test [9] deals with human Vascular Endothelial Growth Factor Receptor 1 (VEGFR1), FLT1 (gene 2321) (UniProt P17948). Put plainly: NVS_ENZ_hVEGFR1: NovaScreen (NVS) Enzymatic Assay for human Vascular Endothelial Growth Factor Receptor 1 (VEGFR1) (AID 2283226). The procedure, abridged:
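Kinase activity of recombinant human VEGFR1 was read by fluorescence after electrophoretic separation of product from substrate, 1 h post-dosing; initial duplicate single-point testing at 25 uM, followed by concentration-series follow-up, with DMSO as baseline.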

Test [10] addresses bovine Dopamine Receptor (DR), Non-selective Binding, DRD1 (gene 281125) (UniProt Q95136). In words: NVS_GPCR_bDR_NonSelective: NovaScreen (NVS) G Protein-Coupled Receptor Assay for bovine Dopamine Receptor (DR), Non-selective Binding (AID 2283241). The procedure, abridged: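 Filter-based radioligand binding with bovine striatal membrane, incubated 1 h; DMSO as negative baseline. Initial duplicate single-point test at 25 uM preceded concentration series for actives.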

In test [11] the test system is bovine Histamine 1 Receptor (H1), gene 281231. In words: NVS_GPCR_bH1: NovaScreen (NVS) G Protein-Coupled Receptor Assay for bovine Histamine 1 Receptor (H1) (AID 2283246). The procedure, abridged: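 Hits from a 25 uM duplicate primary screen were retested in concentration series (top 50 uM); binding measured as scintillation-counted displacement of radioligand from bovine cerebellar membranes after 1 h, normalised to DMSO.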

Test [12] deals with human Tropomyosin Receptor Kinase A (TRKA), NTRK1 (gene 4914) (UniProt P04629). In words: NVS_ENZ_hTrkA: NovaScreen (NVS) Enzymatic Assay for human Tropomyosin Receptor Kinase A (TRKA) (AID 2283224). A digest of the protocol:
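Compounds were screened at 25 uM in duplicate, then concentration series to a 50 uM top for those meeting threshold (e.g. 30% inhibition). Enzyme was recombinant human TrkA, incubated 1 h. Product formation was quantified by fluorescence after mobility-shift separation.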

Test [13] in a line: NVS_GPCR_bNPY_NonSelective: NovaScreen (NVS) G Protein-Coupled Receptor Assay for bovine Neuropeptide Y (NPY) Receptor, Non-selective Binding (AID 2283245). The procedure, abridged:
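Displacement of radioligand from bovine hippocampal membrane receptors, read by filtration and scintillation counting after 1 hour. Concentration-response to a top of 50 uM followed a 25 uM duplicate primary screen. Loss of signal versus DMSO.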

In test [14] the test system is guinea pig Leukotriene B4 Receptor (LTB4), gene 100379538. Put plainly: NVS_GPCR_gLTB4: NovaScreen (NVS) G Protein-Coupled Receptor Assay for guinea pig Leukotriene B4 Receptor (LTB4) (AID 2283247). A digest of the protocol:
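Membranes from guinea pig spleen incubated 2 h with radioligand and compound; bound counts measured by filtration and scintillation. Screened first at 25 uM in duplicate, then actives titrated to a 50 uM top concentration relative to DMSO.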

The target of test [15] is human SRC Proto-Oncogene, Non-receptor Tyrosine Kinase (SRC), SRC (gene 6714) (UniProt P12931). In words: NVS_ENZ_hSRC: NovaScreen (NVS) Enzymatic Assay for human SRC Proto-Oncogene, Non-receptor Tyrosine Kinase (SRC) (AID 2283223). The procedure, abridged:
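Compounds passing 30% inhibition at 25 uM (duplicate) were titrated to a top concentration of 50 uM. Enzyme activity read by fluorescence with mobility-shift substrate/product separation after 1 h; DMSO baseline.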

In test [16] the test system is bovine Angiotensin II Receptor Type 2 (AT2), gene 407157. In words: NVS_GPCR_bAT2: NovaScreen (NVS) G Protein-Coupled Receptor Assay for bovine Angiotensin II Receptor Type 2 (AT2) (AID 2283240). A digest of the protocol: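 Radioligand displacement on bovine cerebellar membranes, 1 hour incubation, filter-based scintillation counting; loss of signal vs DMSO. Duplicate single-point screen at 25 uM, then concentration-response to 50 uM maximum.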

For test [17], the target named is human Rho Associated Coiled-coil Containing Protein Kinase 1 (ROCK1), ROCK1 (gene 6093) (UniProt Q13464). Put plainly: NVS_ENZ_hROCK1: NovaScreen (NVS) Enzymatic Assay for human Rho Associated Coiled-coil Containing Protein Kinase 1 (ROCK1) (AID 2283214). A digest of the protocol: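 Compounds first run in duplicate at 25 uM against recombinant human ROCK1, then followed in concentration series. Kinase activity was read 1 h post-dosing by fluorescence with mobility-shift separation, as signal loss relative to DMSO.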

Test [18] has as its target human Vascular Endothelial Growth Factor Receptor 3 (VEGFR3), FLT4 (gene 2324) (UniProt P35916). Put plainly: NVS_ENZ_hVEGFR3: NovaScreen (NVS) Enzymatic Assay for human Vascular Endothelial Growth Factor Receptor 3 (VEGFR3) (AID 2283229). The procedure, abridged:
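Chemicals first run in duplicate at 25 uM, with actives re-tested in concentration series to a top of 50 uM. Recombinant VEGFR3 activity measured after 1 h via fluorescence with mobility-shift product separation; inhibition fitted relative to DMSO.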

Inconclusive results are not listed. The source made the active and inactive calls. Rule for the calls: active = hit-call score of the fitted dose curve at least 0.9, where 1 is the maximum; inconclusive = response in the unintended direction; inactive = score below 0.9.

Broadly, the AC50 is the concentration at which the activity in the assay is half-maximal.

Chain of rabbit Imidazoline 2 Central (I2C), CKB (gene 100009085) (P00567 whole entry, looked up): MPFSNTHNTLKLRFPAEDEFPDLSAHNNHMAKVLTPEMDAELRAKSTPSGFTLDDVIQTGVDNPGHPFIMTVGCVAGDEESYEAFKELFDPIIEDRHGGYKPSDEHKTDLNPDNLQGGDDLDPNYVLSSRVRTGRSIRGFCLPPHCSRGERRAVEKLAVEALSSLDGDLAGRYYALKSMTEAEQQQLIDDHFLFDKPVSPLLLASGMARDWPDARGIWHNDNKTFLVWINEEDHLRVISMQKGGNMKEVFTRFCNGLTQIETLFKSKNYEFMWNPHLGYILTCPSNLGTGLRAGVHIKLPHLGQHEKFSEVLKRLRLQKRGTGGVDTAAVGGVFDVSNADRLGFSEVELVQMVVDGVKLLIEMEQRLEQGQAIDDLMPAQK
Chain of human SRC Proto-Oncogene, Non-receptor Tyrosine Kinase (SRC), SRC (gene 6714) (P12931 whole entry, looked up): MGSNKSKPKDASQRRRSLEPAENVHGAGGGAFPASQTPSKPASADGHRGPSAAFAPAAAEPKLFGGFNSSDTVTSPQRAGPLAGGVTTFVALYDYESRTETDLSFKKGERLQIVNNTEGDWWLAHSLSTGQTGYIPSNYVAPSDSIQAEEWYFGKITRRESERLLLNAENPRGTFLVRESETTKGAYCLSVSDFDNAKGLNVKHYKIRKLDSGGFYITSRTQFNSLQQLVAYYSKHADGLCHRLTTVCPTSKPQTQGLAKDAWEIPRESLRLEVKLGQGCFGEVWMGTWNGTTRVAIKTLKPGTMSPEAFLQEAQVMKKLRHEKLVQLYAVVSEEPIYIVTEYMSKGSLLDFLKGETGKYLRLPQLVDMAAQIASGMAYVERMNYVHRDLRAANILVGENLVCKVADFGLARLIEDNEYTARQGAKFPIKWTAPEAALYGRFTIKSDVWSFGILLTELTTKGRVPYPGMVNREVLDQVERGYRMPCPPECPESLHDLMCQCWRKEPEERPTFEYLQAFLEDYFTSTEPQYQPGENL
Chain of human Sirtuin 3 (SIRT3), SIRT3 (gene 23410) (Q9NTG7 whole entry, looked up): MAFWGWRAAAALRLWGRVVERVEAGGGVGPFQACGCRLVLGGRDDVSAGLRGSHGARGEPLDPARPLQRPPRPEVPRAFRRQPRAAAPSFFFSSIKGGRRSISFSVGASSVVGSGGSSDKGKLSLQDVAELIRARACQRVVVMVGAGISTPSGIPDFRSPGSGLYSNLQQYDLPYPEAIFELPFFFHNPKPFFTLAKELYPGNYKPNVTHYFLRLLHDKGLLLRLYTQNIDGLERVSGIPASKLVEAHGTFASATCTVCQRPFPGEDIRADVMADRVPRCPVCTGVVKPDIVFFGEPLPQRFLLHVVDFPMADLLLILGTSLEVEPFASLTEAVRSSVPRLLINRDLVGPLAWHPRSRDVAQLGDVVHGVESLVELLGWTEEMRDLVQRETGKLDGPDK
Chain of human Sirtuin 2 (SIRT2), SIRT2 (gene 22933) (Q8IXJ6 whole entry, looked up): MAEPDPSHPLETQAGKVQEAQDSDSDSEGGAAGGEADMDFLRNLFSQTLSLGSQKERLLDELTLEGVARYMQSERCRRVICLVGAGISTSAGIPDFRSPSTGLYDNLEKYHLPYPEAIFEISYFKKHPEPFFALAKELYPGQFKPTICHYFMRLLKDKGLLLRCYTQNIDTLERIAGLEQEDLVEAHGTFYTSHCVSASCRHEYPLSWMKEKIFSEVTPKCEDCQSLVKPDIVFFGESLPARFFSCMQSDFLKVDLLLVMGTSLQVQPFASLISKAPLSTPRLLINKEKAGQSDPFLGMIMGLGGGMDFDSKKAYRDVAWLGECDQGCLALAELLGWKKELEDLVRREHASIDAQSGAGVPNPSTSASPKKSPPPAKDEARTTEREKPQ
Chain of human Vascular Endothelial Growth Factor Receptor 2 (VEGFR2), KDR (gene 3791) (P35968 whole entry, looked up): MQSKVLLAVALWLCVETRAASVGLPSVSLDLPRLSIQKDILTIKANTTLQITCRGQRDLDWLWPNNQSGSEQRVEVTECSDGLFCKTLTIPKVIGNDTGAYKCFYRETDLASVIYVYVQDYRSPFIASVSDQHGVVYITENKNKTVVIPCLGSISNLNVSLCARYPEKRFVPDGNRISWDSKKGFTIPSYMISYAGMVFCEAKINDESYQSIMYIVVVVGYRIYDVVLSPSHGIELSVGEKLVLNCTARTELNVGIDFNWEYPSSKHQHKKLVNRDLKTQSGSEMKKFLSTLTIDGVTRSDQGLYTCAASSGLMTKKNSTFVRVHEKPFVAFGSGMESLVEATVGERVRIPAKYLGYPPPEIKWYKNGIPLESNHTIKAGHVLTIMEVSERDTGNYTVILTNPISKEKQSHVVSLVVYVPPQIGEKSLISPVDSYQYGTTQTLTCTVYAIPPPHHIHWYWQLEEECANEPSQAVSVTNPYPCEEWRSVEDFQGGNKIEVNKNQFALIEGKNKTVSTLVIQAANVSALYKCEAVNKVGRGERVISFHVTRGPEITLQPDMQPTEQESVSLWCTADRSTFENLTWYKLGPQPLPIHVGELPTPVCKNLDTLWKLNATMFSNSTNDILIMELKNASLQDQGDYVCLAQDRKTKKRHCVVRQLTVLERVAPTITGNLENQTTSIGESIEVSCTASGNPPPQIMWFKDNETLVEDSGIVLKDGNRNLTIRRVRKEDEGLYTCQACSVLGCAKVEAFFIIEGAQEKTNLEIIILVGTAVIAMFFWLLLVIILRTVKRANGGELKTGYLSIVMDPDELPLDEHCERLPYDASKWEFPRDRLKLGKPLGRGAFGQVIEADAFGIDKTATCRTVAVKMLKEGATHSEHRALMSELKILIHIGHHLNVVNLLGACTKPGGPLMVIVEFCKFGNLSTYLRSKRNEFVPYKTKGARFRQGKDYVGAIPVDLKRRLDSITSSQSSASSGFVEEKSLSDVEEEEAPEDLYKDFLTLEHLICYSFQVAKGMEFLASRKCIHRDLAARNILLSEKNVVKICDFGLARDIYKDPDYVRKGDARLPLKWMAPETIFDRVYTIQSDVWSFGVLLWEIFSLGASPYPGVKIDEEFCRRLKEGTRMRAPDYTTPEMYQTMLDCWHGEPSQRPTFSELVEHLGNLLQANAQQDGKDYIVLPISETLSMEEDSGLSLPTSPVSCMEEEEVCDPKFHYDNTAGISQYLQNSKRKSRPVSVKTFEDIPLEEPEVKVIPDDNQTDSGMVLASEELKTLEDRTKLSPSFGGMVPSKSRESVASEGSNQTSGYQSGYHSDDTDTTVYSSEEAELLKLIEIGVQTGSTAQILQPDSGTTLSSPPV
Chain of bovine Dopamine Receptor (DR), Non-selective Binding, DRD1 (gene 281125) (Q95136 whole entry, looked up): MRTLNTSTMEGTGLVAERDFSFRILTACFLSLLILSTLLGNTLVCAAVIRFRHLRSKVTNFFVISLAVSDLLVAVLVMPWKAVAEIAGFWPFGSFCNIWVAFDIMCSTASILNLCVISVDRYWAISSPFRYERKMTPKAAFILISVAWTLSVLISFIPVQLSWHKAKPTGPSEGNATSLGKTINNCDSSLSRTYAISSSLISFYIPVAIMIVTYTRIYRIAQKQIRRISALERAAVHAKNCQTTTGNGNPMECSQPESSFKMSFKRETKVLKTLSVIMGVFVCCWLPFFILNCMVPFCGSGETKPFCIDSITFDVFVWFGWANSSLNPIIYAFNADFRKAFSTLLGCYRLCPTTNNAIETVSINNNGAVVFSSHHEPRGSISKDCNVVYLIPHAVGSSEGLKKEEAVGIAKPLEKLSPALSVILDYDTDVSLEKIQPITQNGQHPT
Chain of Adenosine receptor A1 (Bos taurus) (P28190 whole entry, looked up): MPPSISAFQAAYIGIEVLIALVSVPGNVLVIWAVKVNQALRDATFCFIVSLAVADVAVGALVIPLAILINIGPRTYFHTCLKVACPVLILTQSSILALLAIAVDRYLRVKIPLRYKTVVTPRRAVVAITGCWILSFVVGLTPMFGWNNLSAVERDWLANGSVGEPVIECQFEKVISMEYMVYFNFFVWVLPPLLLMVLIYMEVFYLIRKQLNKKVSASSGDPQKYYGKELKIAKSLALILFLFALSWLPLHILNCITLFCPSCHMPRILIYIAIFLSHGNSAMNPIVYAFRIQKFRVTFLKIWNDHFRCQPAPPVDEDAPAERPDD
Chain of human Sirtuin 1 (SIRT1), SIRT1 (gene 23411) (Q96EB6 whole entry, looked up): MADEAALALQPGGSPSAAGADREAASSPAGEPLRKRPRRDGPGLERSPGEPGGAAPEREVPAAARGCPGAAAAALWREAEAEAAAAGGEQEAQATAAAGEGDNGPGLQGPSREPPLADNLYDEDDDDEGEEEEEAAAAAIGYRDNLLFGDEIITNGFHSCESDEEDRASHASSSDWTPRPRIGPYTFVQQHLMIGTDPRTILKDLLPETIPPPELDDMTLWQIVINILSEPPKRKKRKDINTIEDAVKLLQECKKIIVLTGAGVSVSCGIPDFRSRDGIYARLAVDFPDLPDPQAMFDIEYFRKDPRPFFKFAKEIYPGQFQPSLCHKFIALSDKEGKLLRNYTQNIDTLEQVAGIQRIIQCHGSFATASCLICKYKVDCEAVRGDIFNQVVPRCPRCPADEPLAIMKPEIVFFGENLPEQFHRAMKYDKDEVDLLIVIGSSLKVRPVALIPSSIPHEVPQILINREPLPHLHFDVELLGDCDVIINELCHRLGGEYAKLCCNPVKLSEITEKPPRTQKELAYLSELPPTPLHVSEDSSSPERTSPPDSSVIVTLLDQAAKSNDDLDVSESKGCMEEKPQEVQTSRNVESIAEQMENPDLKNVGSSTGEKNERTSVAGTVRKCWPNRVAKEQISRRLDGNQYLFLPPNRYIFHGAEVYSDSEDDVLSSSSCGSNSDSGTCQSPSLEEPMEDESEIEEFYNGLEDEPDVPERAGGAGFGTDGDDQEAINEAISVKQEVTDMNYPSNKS

On to `Cc1occc(=O)c1O`, for which the call in [1] and in [2] was inactive. Further, the AC50 in [3] is 17.6 µM (active).

`Nc1nc(=S)c2[nH]cnc2[nH]1`: the AC50 in test [4] was 20.7 µM (active).

As for `Cc1cc(SC2=C(O)C[C@@](CCc3ccc(N)cc3)(C(C)C)OC2=O)c(C(C)(C)C)cc1CO`, the compound was classed as inactive in test [5] and in [6].

Regarding `C=CCc1ccc(OC)c(OC)c1`, the call in [1] was inactive.

Regarding `COC(=O)CCC(=O)OC`, the call in test [5] and in test [7] was inactive.

With `COC(=O)[C@H]1[C@H]2C[C@@H]3c4[nH]c5cc(OC)ccc5c4CCN3C[C@H]2C[C@@H](OC(=O)c2cc(OC)c(OC)c(OC)c2)[C@@H]1OC`, the call in test [4] was inactive.

Turning to `COc1ccc(OC(F)(F)F)cc1CN[C@H]1CCCN[C@H]1c1ccccc1`, the outcome in test [8], in test [9] and in test [2] was inactive. For the same compound, the values for the AC50 in [4], in [10] and in test [11] were 15 µM (active), 8.68 µM (active) and 7.82 µM (active), respectively.

With `CCN(CC)CCOc1ccc(C(=C(Cl)c2ccccc2)c2ccccc2)cc1`, the AC50 was 21 µM (active) in test [1], 9.71 µM (active) in test [4], 14.2 µM (active) in test [10] and 30 µM (active) in test [13]. Besides, the result in test [7] and in [12] was inactive.

For `O=C1NC(=O)C(c2ccccc2)(c2ccccc2)N1`, the compound was classed as inactive in test [8], in test [7] and in test [9].

With `CC(C)(O)c1ccc(CNC(=O)c2cccnc2Oc2ccc(F)cc2)cc1`, the call in [5] and in [4] was inactive. For the same compound, the AC50 in test [14] was 4.68 µM (active).

Turning to `CCCCc1nc2cccnc2n1Cc1ccc(-c2ccccc2-c2nnn[nH]2)cc1`, the outcome in test [15] and in test [16] was inactive. Besides, the AC50 in [14] was 10.9 µM (active).

For the compound `CC(C)OC(=O)C(C)(C)Oc1ccc(C(=O)c2ccc(Cl)cc2)cc1`, the AC50 in test [7] was 8.69 µM (active).

Turning to `O=C(N[C@@H](c1ccccc1)[C@@H]1CCCCN1)c1cccc(C(F)(F)F)c1Cl`, the outcome in [17], in test [1] and in test [7] was inactive. Moreover, the AC50 in test [10] is 25 µM (active).

`O=C(O)CC(O)(CC(=O)O)C(=O)O`: the compound was called inactive in [12].

With `CN(C)C(=O)NC1(c2ccccc2)CCN(CCC[C@]2(c3ccc(Cl)c(Cl)c3)CCCN(C(=O)c3ccccc3)C2)CC1`, the compound was classed as inactive in [17], in [2], in test [6] and in test [13]. In addition, the results for the AC50 in test [1], in test [3] and in test [10] were 1.69 µM (active), 4.73 µM (active) and 1.3 µM (active), respectively.

Take `O=C(Oc1ccccc1)c1cccc(C(=O)Oc2ccccc2)c1`: the result in test [17] and in test [5] was inactive.

`CCCCCCCCCCCCCCOS(=O)(=O)O`: the AC50 in test [15] was 37.1 µM (active); in [2], 30.2 µM (active).

Turning to `CCCCOC(=O)CCCCC(=O)OCCCC`, in test [8], the result was inactive.

On to `CCCCCCCCCC[N+](C)(C)[O-]`, for which the AC50 in test [4] was 8.08 µM (active).

Regarding `N[C@@H](Cc1c[nH]c2ccccc12)C(=O)O`, the compound was classed as inactive in [17] and in test [5].

Take `CC(C)c1cccc(C(C)C)c1`: the compound was classed as inactive in test [17].

Take `CC1=C(C)S(=O)(=O)CCS1(=O)=O`: in test [5], the compound was called inactive.

With `CN(C)C(=O)NC1(c2ccccc2)CCN(CC[C@@]2(c3ccc(F)c(F)c3)CN(C(=O)c3ccccc3)CCO2)CC1`, the call in [9], in test [4], in test [2] and in [6] was inactive. Further, the AC50 in test [10] was 6.51 µM (active).

Consider `CC(=O)O`, for which the compound was called inactive in test [15].

Regarding `CCCCCCCCCCCCCCCCO`, in test [18], the AC50 is 46.6 µM (active).

As to `O=C(O)c1[nH]n(-c2ccc(S(=O)(=O)O)cc2)c(=O)c1N=Nc1ccc(S(=O)(=O)O)cc1`, the compound was classed as inactive in test [18].

In the case of `O=C(NS(=O)(=O)/C=C/c1cccs1)c1ccc(F)cc1Br`, the AC50 in test [16] is 14.5 µM (active).

In the case of `CCc1cc(C2=C(C(=O)O)N(c3ccccc3C(F)(F)F)S(=O)(=O)c3ccccc32)cc2c1OCO2`, the AC50 in [16] was 25 µM (active).

As for `O=C(O)CN(CC(=O)O)CC(=O)O`, the call in [6] was inactive.

`Nc1nc(Cl)nc2c1ncn2[C@H]1C[C@H](O)[C@@H](CO)O1`: in test [6], the AC50 was 10.6 µM (active).

Take `CN(C)CCCN1c2ccccc2Sc2ccc(Cl)cc21`: the compound was called inactive in [11].

Consider `CO[C@@H]1COCC[C@@H]1N[C@@H]1CC[C@@](C(=O)N2CCc3ncc(C(F)(F)F)cc3C2)(C(C)C)C1`, for which the compound was called inactive in test [11].

The record behind these values is PubChem BioAssay (EPA / NIEHS).
